These results are taken from PubChem BioAssay.

Molecules are shown by their SMILES. The source made the active and inactive calls.

System in the first assay: not listed separately
Put plainly: modulators of S6 phosphorylation in cells, primary screen, cell-based, A549, cytoblot, luminescence, serum-stimulated (AID 1158).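 Note: serum-stimulated A549 lung adenocarcinoma cells; signal is phosphorylated S6 detected by cytoblot immunostaining with HRP secondary.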 To be noted: A549 phospho-S6 cytoblot, 5 h, higher = more signal.
Take `O=C1C2C=CC(C(O)c3cccc4ccccc34)N(n3cnnc3)C2C(=O)N1Cc1ccccc1` (stereo not given): the z-score was -0.711.
Compound `COCCCNC(=O)[C@]1(Cc2ccccc2N=[N+]=[N-])N=C(c2ccc(OCCCO)cc2)O[C@@H]1c1ccccc1CN=[N+]=[N-]` displayed a z-score of 1.97.
Same read-out and setting: the same measure for `C=C(COC)C(=O)CC[C@H](OC(=O)c1cccnc1)c1ccccc1OCCO`: -0.283; for `CCOC(=O)N1C(c2ccc(OCCCO)cc2)=NC(C(=O)OC)N1C(=O)OCC` (stereo not given): 1.02; for `C=CCOC(=O)[C@H]1[C@@H]2C(=O)O[C@@H](c3ccccc3)[C@@H](c3ccccc3)N2[C@@H](c2ccc(OCCOC(=O)[C@H]3C[C@H]4C(=O)N[C@@H](CCCC[N+](C)(C)C)C(=O)N4[C@H]3c3ccc(O)cc3)cc2)[C@]12C(=O)Nc1ccccc12`: -0.327.
As for `CC(C)N1C(=O)c2ccccc2[C@](C)(C(=O)NCCCN(C)C)[C@@H]1c1ccc(CO)cc1`, the z-score turned out to be 0.564.
`C=CCC(OC(C)=O)[C@@H]1[C@@H](N(Cc2ccc(-c3ccccc3)cc2)C(=O)c2ccc(C)cc2)c2cc(OCCCO)ccc2N1C(=O)c1ccc2ccccc2n1` (stereo not given in full) gave a z-score of 1.56.
`COC(=O)[C@@]1(Cc2ccc(F)cc2)[C@H]2c3cc(C(=O)N4CCCC4)n(Cc4ccc(Cl)c(C(F)(F)F)c4)c3C[C@H]2CN1C(=O)c1ccccc1` gave a z-score of -0.256.
`COCCCNC(=O)[C@@]1(Cc2ccccc2I)c2ccccc2C(=O)N(Cc2ccccc2)[C@H]1c1ccc(CO)cc1`: the z-score is -0.231.
`CC(=O)NCCCC[C@@H]1NC(=O)[C@@H]2C[C@H](C(=O)NCc3ccc(F)cc3)[C@H](c3ccc(O)cc3)N2C1=O` gave a z-score of -0.0125.
In turn, `CCOC(=O)C1=CC[C@@H](c2cccc(Cl)c2)N(S(=O)(=O)c2ccc(C)cc2)[C@H]1c1ccc(C#N)cc1` showed a z-score of -0.438.
Still for that read-out and setting: next, `CCCNC(=O)[C@@]1(C)c2ccccc2C(=O)N(Cc2cc(C(F)(F)F)cc(C(F)(F)F)c2)[C@H]1c1ccc(CO)cc1`: 1.49; `COC(=O)c1c2oc(c1C(=O)OC)C(=O)N[C@H](Cc1ccccc1)Cn1nncc1C1(CCCCC1)NC(=O)N[C@H](CO)CC2`: 0.14.
With `CN(C)CCCC[C@@H]1NC(=O)[C@@H]2C[C@H](C(=O)NCc3ccc(F)cc3)[C@H](c3cccc(OCCO)c3)N2C1=O`, the z-score turned out to be 0.612.
In turn, `COc1ccc([Si](C)(C)[C@@H]2[C@@H](CCn3cc([C@H](O)c4ccccc4)nn3)O[C@]3(C(=O)N(C)c4ccccc43)[C@H]2C)cc1` came in with a z-score of 0.416.

The target in another assay is NADPH oxidase 2 (Homo sapiens) (UniProt P04839). Put plainly: NOX2-dependent H2O2 signal modulators, primary screen, NOX inhibitor project, cell-based, HEK293-NOX2, PMA-stimulated, Amplex Red fluorescence (AID 1159). Note: test concentration not given here. Particulars: 45 min, higher = more signal, called active from +8 up or from −8 down.
NADPH oxidase 2 (Homo sapiens), sequence (P04839 whole entry, looked up): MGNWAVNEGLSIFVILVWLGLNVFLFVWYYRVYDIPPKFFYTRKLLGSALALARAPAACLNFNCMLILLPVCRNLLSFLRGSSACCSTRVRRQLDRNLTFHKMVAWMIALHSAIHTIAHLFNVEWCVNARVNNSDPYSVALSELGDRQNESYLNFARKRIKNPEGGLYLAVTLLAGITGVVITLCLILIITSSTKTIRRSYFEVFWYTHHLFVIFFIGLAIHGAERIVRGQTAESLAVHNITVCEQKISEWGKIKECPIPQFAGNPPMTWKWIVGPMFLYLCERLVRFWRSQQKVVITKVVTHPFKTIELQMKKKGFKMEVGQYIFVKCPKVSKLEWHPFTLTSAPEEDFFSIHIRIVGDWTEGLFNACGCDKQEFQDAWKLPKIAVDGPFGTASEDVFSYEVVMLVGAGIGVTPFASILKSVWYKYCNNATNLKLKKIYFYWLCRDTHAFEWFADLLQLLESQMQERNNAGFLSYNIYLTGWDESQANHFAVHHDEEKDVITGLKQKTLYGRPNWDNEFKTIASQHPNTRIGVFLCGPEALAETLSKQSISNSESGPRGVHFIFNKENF
On to `COc1ccc(C#Cc2ccc3c(c2)[C@]2(C(=O)N3)[C@H](C(=O)N3CCN(c4ncccn4)CC3)[C@H]3C(=O)O[C@H](c4ccccc4)[C@H](c4ccccc4)N3[C@@H]2c2ccc(O)cc2)cc1`, for which the z-score is 1.25 (inactive).
As for `CCCC[C@H]1C[C@@H]1[C@@H]1N(P(=O)(c2ccccc2)c2ccccc2)[C@](CO)(c2ccccc2)CC12CC2`, the z-score was -0.339 (inactive).
Still for that read-out and setting: the same measure for `O=C(N1CCCCC1)[C@]1(CCS(=O)(=O)c2ccccc2)N=C(c2ccc(OCCCO)cc2)O[C@@H]1c1ccccc1`: -2.96 (inactive); for `OCCCc1cc[n+](Cc2cccc(OC(F)(F)F)c2)cc1`: 0.972 (inactive); for `COc1ccc([Si](C)(C)[C@H]2[C@H](CC(=O)N3CCC[C@H]3CO)O[C@@]3(C(=O)N(Cc4cccc(N5CCC5=O)c4)c4ccccc43)[C@@H]2C)cc1`: 1.91 (inactive).
Regarding `CCCNC(=O)[C@@]1(c2ccc([N+](=O)[O-])cc2)CC(=O)N(CC23CC4CC(CC(C4)C2)C3)[C@@H]1c1ccc(CO)cc1I`, the z-score is 1.15 (inactive).
Consider `CCCNC(=O)[C@@]1(C)c2ccccc2C(=O)N(Cc2cc(F)cc(C(F)(F)F)c2)[C@H]1c1ccc(CO)cc1`, for which the z-score is -1.29 (inactive).
Regarding `C=C[C@H](C)[C@H](OC(=O)Nc1ccc(OC)cc1)c1ccc(O)c2ccccc12`, the z-score was -5.39 (inactive).
For the compound `O=c1cccc(-c2ccccc2)o1`, the z-score is 0.227 (inactive).
For `CC1CC/C=C\[C@H]2OC34C=CCN(Cn5nnc6ccccc65)C(=O)[C@H]3N(CCCO)C(=O)[C@@H]4C2C(=O)O1` (stereo not given in full), the z-score is 0.923 (inactive).
For `COc1ccc(C#Cc2ccc3c(c2)[C@]2(C(=O)N3)[C@H](c3ccc(OCCO)cc3)N3[C@H](c4ccccc4)[C@H](c4ccccc4)OC(=O)[C@H]3[C@@H]2C(=O)Nc2nc3ccccc3s2)cc1`, the z-score was 1.7 (inactive).
For `C=C(C(=O)CC[C@H](OC(=O)c1cccnc1)c1ccccc1OCCO)C(C)C`, the z-score was -1.85 (inactive).
On to `C=CC[C@@]1(C(=O)NCCN2CCOCC2)N=C(c2ccc(OCCCO)cc2)O[C@@H]1c1ccccc1CN=[N+]=[N-]`, for which the z-score was -0.842 (inactive).
As to `C=CCOC(=O)[C@H]1[C@@H]2C(=O)O[C@@H](c3ccccc3)[C@@H](c3ccccc3)N2[C@@H](c2ccc(OCCOC(=O)[C@@H]3C[C@@H]4C(=O)NCC(=O)N4[C@@H]3c3ccc(O)cc3)cc2)[C@]12C(=O)Nc1ccc(I)cc12`, the z-score was 1.57 (inactive).
Regarding `CCOC(=O)C[C@H]1[C@H](OC(=O)c2ccc(C(=O)c3ccccc3)cc2)[C@@H](NC(=O)c2ccc3ccccc3n2)c2cc(OCCCO)ccc2N1C(=O)c1ccc2ccccc2n1`, the z-score was -0.0371 (inactive).
As to `C=CCC(OC(C)=O)[C@@H]1[C@@H](N(Cc2ccc(-c3cccc(C(F)(F)F)c3)o2)C(=O)Cc2ccc(OC)cc2)c2cc(OCCCO)ccc2N1C(=O)Cc1ccc(OC)cc1` (stereo not given in full), the z-score was -2.27 (inactive).
On the same count and under the same terms, next, `C=CCC(OC(C)=O)[C@@H]1[C@@H](N(Cc2ccc(-c3ccccc3)cc2)C(=O)c2ccc(C)cc2)c2cc(OCCCO)ccc2N1C(=O)Cc1ccc(OC)cc1` (stereo not given in full): -0.137 (inactive).
With `C=C(COC)C(=O)CC[C@@H](OC(=O)c1ccccc1-c1ccccc1C(=O)O)c1ccc(CO)o1`, the z-score is -3.41 (inactive).
For the compound `CN(C)CCCC[C@@H]1NC(=O)[C@@H]2C[C@H](C(=O)NCCCCCN)[C@H](c3ccc(O)cc3)N2C1=O`, the z-score was -0.487 (inactive).
The same measure, in the same setting: next, `CN(C)CCCN1C(=O)[C@@]2(c3ccc([N+](=O)[O-])cc3)CC(=O)N(C3CCCCC3)[C@@H]2c2ccc(CO)cc21`: -0.209 (inactive).
On the same count and under the same terms, the same measure for `O=C1C2C=CC(C(O)c3cccc4ccccc34)N(n3cnnc3)C2C(=O)N1Cc1ccccc1` (stereo not given): -0.154 (inactive).
The same measure, in the same setting: next, `COCCCNC(=O)[C@]1(Cc2ccccc2N=[N+]=[N-])N=C(c2ccc(OCCCO)cc2)O[C@@H]1c1ccccc1CN=[N+]=[N-]`: -0.888 (inactive); `C=C(COC)C(=O)CC[C@H](OC(=O)c1cccnc1)c1ccccc1OCCO`: -2.86 (inactive); `CCOC(=O)N1C(c2ccc(OCCCO)cc2)=NC(C(=O)OC)N1C(=O)OCC` (stereo not given): -1.43 (inactive).
`C=CCOC(=O)[C@H]1[C@@H]2C(=O)O[C@@H](c3ccccc3)[C@@H](c3ccccc3)N2[C@@H](c2ccc(OCCOC(=O)[C@H]3C[C@H]4C(=O)N[C@@H](CCCC[N+](C)(C)C)C(=O)N4[C@H]3c3ccc(O)cc3)cc2)[C@]12C(=O)Nc1ccccc12`: the z-score was 2.39 (inactive).
For the compound `CC(C)N1C(=O)c2ccccc2[C@](C)(C(=O)NCCCN(C)C)[C@@H]1c1ccc(CO)cc1`, the z-score was 0.288 (inactive).
With `C=CCC(OC(C)=O)[C@@H]1[C@@H](N(Cc2ccc(-c3ccccc3)cc2)C(=O)c2ccc(C)cc2)c2cc(OCCCO)ccc2N1C(=O)c1ccc2ccccc2n1` (stereo not given in full), the z-score is -0.0121 (inactive).
With `COC(=O)[C@@]1(Cc2ccc(F)cc2)[C@H]2c3cc(C(=O)N4CCCC4)n(Cc4ccc(Cl)c(C(F)(F)F)c4)c3C[C@H]2CN1C(=O)c1ccccc1`, the z-score was 0.71 (inactive).
Same read-out and setting: the same measure for `COCCCNC(=O)[C@@]1(Cc2ccccc2I)c2ccccc2C(=O)N(Cc2ccccc2)[C@H]1c1ccc(CO)cc1`: 0.0296 (inactive); for `CC(=O)NCCCC[C@@H]1NC(=O)[C@@H]2C[C@H](C(=O)NCc3ccc(F)cc3)[C@H](c3ccc(O)cc3)N2C1=O`: 0.647 (inactive); for `CCOC(=O)C1=CC[C@@H](c2cccc(Cl)c2)N(S(=O)(=O)c2ccc(C)cc2)[C@H]1c1ccc(C#N)cc1`: 0.827 (inactive).
In the case of `CCCNC(=O)[C@@]1(C)c2ccccc2C(=O)N(Cc2cc(C(F)(F)F)cc(C(F)(F)F)c2)[C@H]1c1ccc(CO)cc1`, the z-score is -1.98 (inactive).
As to `COC(=O)c1c2oc(c1C(=O)OC)C(=O)N[C@H](Cc1ccccc1)Cn1nncc1C1(CCCCC1)NC(=O)N[C@H](CO)CC2`, the z-score was -2.86 (inactive).
For the compound `CN(C)CCCC[C@@H]1NC(=O)[C@@H]2C[C@H](C(=O)NCc3ccc(F)cc3)[C@H](c3cccc(OCCO)c3)N2C1=O`, the z-score is 1.85 (inactive).
With `COc1ccc([Si](C)(C)[C@@H]2[C@@H](CCn3cc([C@H](O)c4ccccc4)nn3)O[C@]3(C(=O)N(C)c4ccccc43)[C@H]2C)cc1`, the z-score was 1.62 (inactive).
